Several values for one entry are separate records, joined by “and”; a condition that tells them apart may be missing. Equal entries are not always repeated. Records with an inconclusive call do not appear. The source holds several records for some structures; these can differ, active in one and inactive in another. Activity calls are given as the source filed them. Unless noted, the call rests on the fitted dose curve; in most records, active means well fitted curve in the direction sought with a large enough effect; inconclusive means small, poorly fitted or top-dose-only effect, or another doubt; inactive means no such curve, though single readings can be large; an effect the other way counts as inactive or inconclusive.
Tests used:
[1] = P-glycoprotein substrates identified in KB-8-5-11 adenocarcinoma cell line, qHTS therapeutic library screen (AID 1346987); further: nearly all actives have a fitted effect of over 65% in size; further: potency means the concentration at half of the fitted maximal effect
Summary of the method: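 Compounds are pinned in dose-response onto KB-8-5-11 cells (500 cells/well, colchicine-free medium) and left 72 h at 37 degree C. CellTiter-Glo luminescence then yields AC50 values.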

[2] = biological target: Atrial natriuretic peptide receptor 1 (Homo sapiens) (UniProt P16066); assay: Natriuretic polypeptide receptor (hNpr1) antagonism - Pilot screen (AID 1347049; calls by dose curve)
Sequence of Atrial natriuretic peptide receptor 1 (Homo sapiens) (P16066 whole entry, looked up): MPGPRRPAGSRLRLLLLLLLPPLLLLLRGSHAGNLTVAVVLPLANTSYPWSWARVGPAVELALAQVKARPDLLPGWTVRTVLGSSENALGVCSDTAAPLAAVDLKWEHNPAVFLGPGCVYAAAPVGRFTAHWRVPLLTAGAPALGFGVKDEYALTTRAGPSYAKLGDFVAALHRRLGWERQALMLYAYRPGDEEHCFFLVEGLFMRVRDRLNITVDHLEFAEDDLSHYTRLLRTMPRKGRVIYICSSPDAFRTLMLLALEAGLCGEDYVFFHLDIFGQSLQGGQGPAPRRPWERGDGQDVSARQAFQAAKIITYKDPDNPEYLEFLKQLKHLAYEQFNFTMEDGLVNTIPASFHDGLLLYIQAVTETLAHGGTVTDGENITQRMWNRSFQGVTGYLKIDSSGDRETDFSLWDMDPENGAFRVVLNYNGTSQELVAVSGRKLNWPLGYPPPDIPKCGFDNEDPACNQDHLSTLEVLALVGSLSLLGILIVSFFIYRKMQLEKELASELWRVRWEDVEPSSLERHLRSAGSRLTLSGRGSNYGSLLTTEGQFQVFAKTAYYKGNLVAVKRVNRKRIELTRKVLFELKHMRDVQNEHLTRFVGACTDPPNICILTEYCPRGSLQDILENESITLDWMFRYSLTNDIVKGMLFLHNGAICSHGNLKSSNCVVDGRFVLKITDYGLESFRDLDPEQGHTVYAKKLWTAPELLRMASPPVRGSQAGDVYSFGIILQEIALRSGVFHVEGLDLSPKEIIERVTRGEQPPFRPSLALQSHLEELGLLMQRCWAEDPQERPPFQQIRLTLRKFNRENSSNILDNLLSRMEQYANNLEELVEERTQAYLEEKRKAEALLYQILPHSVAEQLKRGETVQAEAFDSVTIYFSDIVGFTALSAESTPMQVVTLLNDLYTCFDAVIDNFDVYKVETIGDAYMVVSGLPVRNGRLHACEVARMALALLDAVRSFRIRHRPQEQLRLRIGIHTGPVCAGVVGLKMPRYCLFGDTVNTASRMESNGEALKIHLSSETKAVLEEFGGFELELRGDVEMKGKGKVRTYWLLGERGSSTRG
Summary of the method: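 Cells expressing receptor plus cGMP biosensor are seeded and incubated overnight at 37C, then loaded with GloSensor reagent (2% final) at room temperature for 2 h. Library compounds go on for 30 min. A pre-read precedes agonist (hNppA, 0.1 nM final) and a 20-min readout.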

[3] = NS1 protein of Zika virus - qHTS assay to identify small molecule inhibitors in human HEK 293 cells (AID 1347053); further: nearly all actives have a fitted effect of over 55% in size; further: potency means the concentration at half of the fitted maximal effect
Summary of the method: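 In this cell-based screen, HEK 293 cultures received compound for one hour before Zika MR766 at MOI = 0.5. NS1 was quantified 24 hours later by TR-FRET, normalized to virus-free wells and infected wells.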

[4] = biological target: T1, Tyrosine-protein phosphatase non-receptor type substrate 1 (Homo sapiens) + Leukocyte surface antigen CD47 (Homo sapiens) (UniProt P78324+Q08722); assay: CD47-SIRPalpha protein protein interaction - LANCE assay qHTS validation (AID 1347057; active means well fitted curve in the direction sought with a large enough effect in the signal ratio, with a control signal flat, not every such curve was filed as active; the % refers to the signal ratio; further: series mostly up to about 38 µM)
T1 sequence (P78324 whole entry, looked up, the tested form may be a part): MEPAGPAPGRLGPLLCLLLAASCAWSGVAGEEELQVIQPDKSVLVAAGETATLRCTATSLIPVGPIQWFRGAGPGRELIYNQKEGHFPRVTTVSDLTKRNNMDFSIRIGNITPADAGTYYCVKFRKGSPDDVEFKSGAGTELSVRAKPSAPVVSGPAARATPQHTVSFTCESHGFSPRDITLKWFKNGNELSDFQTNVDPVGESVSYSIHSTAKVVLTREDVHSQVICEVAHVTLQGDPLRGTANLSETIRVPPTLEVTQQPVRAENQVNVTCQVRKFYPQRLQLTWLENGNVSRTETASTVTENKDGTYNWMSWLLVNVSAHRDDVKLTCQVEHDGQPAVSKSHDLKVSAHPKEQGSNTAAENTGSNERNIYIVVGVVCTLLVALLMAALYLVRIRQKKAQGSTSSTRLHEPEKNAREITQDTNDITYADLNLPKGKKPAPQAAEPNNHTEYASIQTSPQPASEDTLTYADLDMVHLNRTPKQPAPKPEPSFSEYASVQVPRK
T1 sequence (Q08722 whole entry, looked up, the tested form may be a part): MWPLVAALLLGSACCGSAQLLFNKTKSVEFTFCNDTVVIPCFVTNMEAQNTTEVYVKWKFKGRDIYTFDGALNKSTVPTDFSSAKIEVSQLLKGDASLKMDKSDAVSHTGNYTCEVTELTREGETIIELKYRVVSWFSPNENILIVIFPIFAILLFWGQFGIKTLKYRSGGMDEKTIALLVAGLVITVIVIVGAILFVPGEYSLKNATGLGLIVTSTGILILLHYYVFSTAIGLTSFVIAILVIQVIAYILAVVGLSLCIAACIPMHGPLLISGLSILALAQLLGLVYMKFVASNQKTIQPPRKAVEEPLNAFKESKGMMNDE
Summary of the method: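 Inhibition of soluble CD47/SIRPalpha ectodomain association by titrated compounds, measured as 665/615 nm time-resolved FRET ratio after sequential 30 min room-temperature incubations.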

[5] = biological target: T1, Tyrosine-protein phosphatase non-receptor type substrate 1 (Homo sapiens) + Leukocyte surface antigen CD47 (Homo sapiens); assay: CD47-SIRPalpha protein protein interaction - HTRF assay qHTS validation (AID 1347058; active means well fitted curve in the direction sought with a large enough effect in the signal ratio, not every such curve was filed as active; the % refers to the signal ratio; further: series mostly up to about 38 µM)
Summary of the method: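 Soluble extracellular domains (6His-CD47, Avi-tag-biotinylated SIRPalpha) in PBS pH 7.4 with 0.05% IGEPAL CA-630. Compounds were preincubated 30 min at RT with CD47 and anti-His-Eu, then SIRPalpha and SAV-XL665 were added. TR-FRET 665/615 ratio.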

[6] = biological target: T1, Tyrosine-protein phosphatase non-receptor type substrate 1 (Homo sapiens) + Leukocyte surface antigen CD47 (Homo sapiens); assay: CD47-SIRPalpha protein protein interaction - Alpha assay qHTS validation (AID 1347059);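 further: bead proximity luminescence from CD47 binding SIRPalpha after compound preincubation with SIRPalpha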
Summary of the method: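 In PBS (pH 7.4) with 0.05% IGEPAL CA-630, compound is preincubated with biotin-Avi-SIRPalpha ectodomain before His-CD47 ectodomain and affinity beads are added. Light-protected room-temperature incubations; AlphaScreen readout.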

[7] = biological target: Parathyroid hormone/parathyroid hormone-related peptide receptor (Homo sapiens) (UniProt Q03431); assay: qHTS for PTHR1 Agonists: Optimization Screen against the NCGC LOPAC library (AID 1347079);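 further: GloSensor cAMP luminescence in HEK-293 GP2 cells expressing human PTHR1 with IBMX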
Sequence of Parathyroid hormone/parathyroid hormone-related peptide receptor (Homo sapiens) (Q03431 whole entry, looked up): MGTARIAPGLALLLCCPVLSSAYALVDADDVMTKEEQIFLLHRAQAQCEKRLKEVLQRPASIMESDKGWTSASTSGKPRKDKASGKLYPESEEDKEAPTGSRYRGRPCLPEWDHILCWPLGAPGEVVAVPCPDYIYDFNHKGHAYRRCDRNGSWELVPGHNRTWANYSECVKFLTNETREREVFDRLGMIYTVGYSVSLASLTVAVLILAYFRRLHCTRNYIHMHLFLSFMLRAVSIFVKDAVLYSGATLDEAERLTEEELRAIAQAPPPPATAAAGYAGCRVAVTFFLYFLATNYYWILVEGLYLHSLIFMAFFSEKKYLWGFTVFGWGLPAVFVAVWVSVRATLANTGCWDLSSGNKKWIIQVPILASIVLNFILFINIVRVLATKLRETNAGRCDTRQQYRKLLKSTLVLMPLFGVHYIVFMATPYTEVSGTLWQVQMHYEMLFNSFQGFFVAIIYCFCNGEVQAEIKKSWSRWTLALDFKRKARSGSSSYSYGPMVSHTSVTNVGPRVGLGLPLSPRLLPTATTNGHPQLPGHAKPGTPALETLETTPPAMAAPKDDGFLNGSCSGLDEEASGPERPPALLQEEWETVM
Summary of the method: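 HEK-293 GP2 cells, PTHR1 + GloSensor cAMP; 3000 cells/well, o/n. Luciferin + IBMX 0.5mM each (stock), 1 hr 37C. Cpd titration, 1 hr 37C. Lum after 15 min RT. Ctrl M-PTH(1-15) top 10uM.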

[8] = qHTS of pediatric cancer cell lines to identify multiple opportunities for drug repurposing: Primary screen for U-2 OS cells (AID 1347096); further: nearly all actives have a fitted effect of over 50% in size; further: potency means the concentration at half of the fitted maximal effect
Summary of the method: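 Cells (500-1,000/well) in growth media were settled 5 h at 37 degrees C, then given compounds for 48 h. Viability was read as CellTiter-Glo luminescence. Primary runs used MIPE at 11 points (0.78 nM-46 µM) and NPC at 8 points (0.59 nM-46 µM); follow-ups used 11 points.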

[9] = qHTS of pediatric cancer cell lines to identify multiple opportunities for drug repurposing: Primary screen for SK-N-SH cells (AID 1347098); further: nearly all actives have a fitted effect of over 65% in size; further: potency means the concentration at half of the fitted maximal effect
Summary of the method: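 Cells (500-1,000/well) rested 5 h, then received compounds for 48 h; metabolically active cells were measured by CellTiter-Glo luminescence. Final concentrations spanned up to 46 µM (MIPE, 11-point) or 0.59 nM-46 µM (NPC, 8-point) in primary screens, 11-point in follow-ups.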

[10] = qHTS of pediatric cancer cell lines to identify multiple opportunities for drug repurposing: Primary screen for NB1643 cells (AID 1347099); further: nearly all actives have a fitted effect of over 50% in size; further: potency means the concentration at half of the fitted maximal effect
Summary of the method: (§1)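 Following a 5-hour attachment period, cells at 500-1,000/well received compounds and were cultured for 48 hours. CellTiter-Glo was added and luminescence read to estimate viable, metabolically active cells.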

[11] = Natriuretic polypeptide receptor (hNpr1) antagonism - Pilot counterscreen GloSensor control cell line (AID 1347045; calls by dose curve; further: potency means the concentration at half of the fitted maximal effect)
Summary of the method: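 Control counterscreen: luciferase cGMP-biosensor HEK293 cells (no Npr1) received compound for 30 min at room temperature after GloSensor substrate loading. Luminescence was measured before and 20 min after soluble guanylyl cyclase activation by 50 uM nitroprusside.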

[12] = biological target: Atrial natriuretic peptide receptor 2 (Homo sapiens) (UniProt P20594); assay: Natriuretic polypeptide receptor (hNpr2) antagonism - Pilot subtype selectivity assay (AID 1347050; calls by dose curve; further: potency means the concentration at half of the fitted maximal effect)
Sequence of Atrial natriuretic peptide receptor 2 (Homo sapiens) (P20594 whole entry, looked up): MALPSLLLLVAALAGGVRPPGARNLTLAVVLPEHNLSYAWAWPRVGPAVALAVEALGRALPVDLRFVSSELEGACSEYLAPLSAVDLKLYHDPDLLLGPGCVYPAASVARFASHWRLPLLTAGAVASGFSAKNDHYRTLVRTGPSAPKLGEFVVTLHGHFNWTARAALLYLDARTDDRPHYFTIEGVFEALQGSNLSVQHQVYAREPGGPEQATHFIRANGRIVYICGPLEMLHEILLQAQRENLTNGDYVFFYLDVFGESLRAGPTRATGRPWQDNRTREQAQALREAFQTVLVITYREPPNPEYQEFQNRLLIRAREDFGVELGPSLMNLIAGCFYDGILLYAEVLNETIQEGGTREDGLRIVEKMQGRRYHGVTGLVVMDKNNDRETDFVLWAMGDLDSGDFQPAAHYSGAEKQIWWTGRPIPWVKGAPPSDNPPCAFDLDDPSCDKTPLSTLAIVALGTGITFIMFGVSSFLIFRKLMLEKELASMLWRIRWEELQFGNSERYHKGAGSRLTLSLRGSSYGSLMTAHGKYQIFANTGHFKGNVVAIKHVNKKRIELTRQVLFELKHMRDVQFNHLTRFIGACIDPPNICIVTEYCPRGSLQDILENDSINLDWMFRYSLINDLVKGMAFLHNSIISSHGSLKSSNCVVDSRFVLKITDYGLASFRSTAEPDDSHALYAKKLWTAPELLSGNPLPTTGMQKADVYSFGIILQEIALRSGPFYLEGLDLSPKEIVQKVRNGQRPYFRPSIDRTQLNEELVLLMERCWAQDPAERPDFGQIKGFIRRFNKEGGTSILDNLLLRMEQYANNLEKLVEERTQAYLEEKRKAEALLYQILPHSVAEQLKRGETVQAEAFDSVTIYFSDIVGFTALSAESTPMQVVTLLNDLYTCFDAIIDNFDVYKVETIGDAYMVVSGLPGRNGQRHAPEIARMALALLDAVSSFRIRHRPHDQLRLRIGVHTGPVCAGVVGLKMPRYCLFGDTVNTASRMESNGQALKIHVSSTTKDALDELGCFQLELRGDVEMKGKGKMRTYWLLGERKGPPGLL
Summary of the method: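 Read-out: GloSensor luminescence (CCD imager), baseline vs post-stimulation. HEK293 cells expressing hNpr2; compounds pre-incubated 30-50 min at ambient temperature; hNppC 1 nM final, 20 min.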

[13] = qHTS of pediatric cancer cell lines to identify multiple opportunities for drug repurposing: Primary screen for TC32 cells (AID 1347089); further: nearly all actives have a fitted effect of over 60% in size
Summary of the method: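 qHTS, TC32, 48 h drug treatment, CellTiter-Glo luminescence as a proxy for metabolically active cells; primary top concentration 46 µM (MIPE 11-pt, NPC 8-pt); confirmatory 11-pt.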

[14] = qHTS of pediatric cancer cell lines to identify multiple opportunities for drug repurposing: Primary screen for DAOY cells (AID 1347090); further: nearly all actives have a fitted effect of over 55% in size; further: potency means the concentration at half of the fitted maximal effect
Summary of the method: (§2)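 Eight- or eleven-point concentration series, 48 h treatment at 37 degrees C in growth media; readout CellTiter-Glo luminescence. Potency and efficacy were taken from the concentration-response curves.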

[15] = qHTS of pediatric cancer cell lines to identify multiple opportunities for drug repurposing: Primary screen for SJ-GBM2 cells (AID 1347091); further: potency means the concentration at half of the fitted maximal effect
Summary of the method: as §2

[16] = qHTS of pediatric cancer cell lines to identify multiple opportunities for drug repurposing: Primary screen for NB-EBc1 cells (AID 1347095); further: potency means the concentration at half of the fitted maximal effect
Summary of the method: as §1

[17] = qHTS of pediatric cancer cell lines to identify multiple opportunities for drug repurposing: Primary screen for BT-37 cells (AID 1347094); further: potency means the concentration at half of the fitted maximal effect
Summary of the method: as §1

[18] = qHTS of pediatric cancer cell lines to identify multiple opportunities for drug repurposing: Primary screen for SK-N-MC cells (AID 1347093); further: potency means the concentration at half of the fitted maximal effect
Summary of the method: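 Metabolically active cells were quantified by ATP-dependent luminescence (CellTiter-Glo, 15 min at room temperature) following 48 h treatment. Cells had been plated at 500-1,000 per well and settled for 5 h beforehand.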

[19] = qHTS of pediatric cancer cell lines to identify multiple opportunities for drug repurposing: Primary screen for Saos-2 cells (AID 1347097); further: nearly all actives have a fitted effect of over 40% in size; further: potency means the concentration at half of the fitted maximal effect
Summary of the method: as §1

[20] = qHTS of pediatric cancer cell lines to identify multiple opportunities for drug repurposing: Primary screen for A673 cells (AID 1347092); further: nearly all actives have a fitted effect of over 45% in size; further: potency means the concentration at half of the fitted maximal effect
Summary of the method: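 Luminescence from CellTiter-Glo, taken after 15 min at room temperature, served as the proxy for metabolically active cells following 48 h treatment. Both potency and efficacy were taken from curves fitted to the titration data.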

Measured: Potency

Oc1ccc2ccccc2c1SSc1c(O)ccc2ccccc12
inactive: [1] | [2] inactive; inac | [3] | [4] | [5] | [6] | [7] | [8]
active: [9] 19.2 µM | [10] 26.4 µM

O=c1c(O)c(-c2cc(O)c(O)c(O)c2)oc2cc(O)cc(O)c12
inactive: [1] | [11] | [12] | [3] | [4] | [6] | [7] | [13] | [14] | [15] | [16] | [8] | [9] | [10]

Cc1cccc(C#Cc2ccccc2)n1
inactive: [1] | [3] | [4] | [6] | [7] | [13] | [14] | [15] | [17] | [16] | [8]

OC(CN1CCN(c2cccc(Cl)c2)CC1)C(c1ccccc1)c1ccccc1 (centres undefined)
active: [18] 10.5 µM | [19] 18.7 µM | [9] 15.2 µM
inactive: [1] | [11] | [12] | [3] | [7] | [13] | [8]

CC1(C)NC(=O)N(c2ccc([N+](=O)[O-])c(C(F)(F)F)c2)C1=O
inactive: [11] | [12] | [3] | [4] | [6] | [7] | [14] | [15] | [20] | [18] | [17] | [16] | [8] | [19] | [9] | [10]
13 µM (active) and inactive: [1]

C[C@H](Cc1ccc(O)c(O)c1)[C@@H](C)Cc1ccc(O)c(O)c1
active: [18] 11.8 µM | [16] 2.35 µM | [19] 29.6 µM | [10] 14.8 µM
inactive: [1] | [2] | [12] | [3] | [4] | [5] | [6] | [7] | [9]

COc1ccc2cc([C@H](C)C(=O)O)ccc2c1
inactive: [1] | [11] | [2] | [12] | [3] | [4] | [5] | [6] | [13] | [14] | [15] | [18] | [17] | [16] | [8] | [19] | [9] | [10]

CCOC(=O)C(C)Oc1cccc2c(=O)n(CC(=O)Nc3ccc4c(c3)OCCO4)ccc12 (centres undefined)
inactive: [1] | [11] | [2] | [12] | [3] | [4] | [5] | [6] | [7] | [13] | [15] | [17] | [16] | [8] | [19] | [9]
active: [20] 7.43 µM

c1cnc2cc3c(cc2n1)C1CNCC3C1
inactive: [1] | [3] | [4] | [5] | [6] | [13] | [14] | [15] | [17] | [16] | [8] | [19] | [9]
active: [18] 4.69 µM

CCOC(=O)C1=C(O)C(=O)N(Cc2ccccc2)C1
inactive: [1] | [3] | [4] | [5] | [6] | [13] | [14] | [15] | [18] | [16] | [8] | [19] | [9] | [10]

NC(=NCc1ccccc1)NC(=O)c1nc(Cl)c(N)nc1N
active: [14] 18.7 µM | [20] 5.9 µM | [18] 1.18 µM | [10] 9.35 µM
inactive: [1] | [11] | [2] | [12] | [3] | [4] | [6] | [7] | [15] | [17] | [16] | [8] | [19] | [9]

CCN(CC)C(=S)SSC(=S)N(CC)CC
41.8 nM (active) and inactive: [1]
active: [11] 3.29 µM | [2] 2.39 µM | [12] 5.21 µM | [3] 8.33 µM | [14] 11.8 nM and 49.5 nM and 133 nM | [15] 4.69 µM | [20] 11.8 nM and 19.7 nM | [18] 18.7 nM and 49.5 nM and 119 nM | [17] 24.3 nM and 815 nM | [16] 11.8 nM and 31.3 µM | [8] 0.0743 µM | [19] 13.2 nM and 62.4 nM and 211 nM | [9] 0.114 µM | [10] 83.3 nM and 124 nM and 668 nM
inactive: [4] | [5] | [6] | [7]

COc1cc2c(cc1OC)C1CC(=O)C(CC(C)C)CN1CC2 (centres undefined)
inactive: [1] | [11] | [2] | [12] | [3] | [4] | [5] | [6] | [7] | [13] | [14] | [15] | [20] | [18] | [17] | [16] | [8] | [19] | [9] | [10]

Oc1ccc(-c2nc(-c3ccc(F)cc3)c(-c3ccncc3)[nH]2)cc1
active: [14] 23.5 µM | [20] 14.8 µM | [18] 2.35 µM | [10] 10.5 µM
inactive: [1] | [11] | [12] | [3] | [4] | [6] | [7] | [17] | [16] | [8]

— PubChem BioAssay (NCATS)
